PTAP TSG101 blk – blocks PTAP/TSG101 interaction to inhibit HIV-1 budding. Q99816. Fluorescence polarization, FITC-PTAP peptide / Tsg101 binding. Potency, µM (top dose mostly 115 µM), without a hit: top-dose activity change, negative = inhibition, hits mostly inhibitors. 340,000 tested, under 10 active; active = well fitted inhibition curve with a large enough effect in the main read-out, with a control signal flat, not every such curve was filed as active; inconclusive = small, poorly fitted or top-dose-only effect, or effect the other way, or a change in a side signal; inactive = no such curve, though single readings can be large or run the other way; also: % of control where 0% means no effect
Target sequence (Q99816 whole entry, looked up): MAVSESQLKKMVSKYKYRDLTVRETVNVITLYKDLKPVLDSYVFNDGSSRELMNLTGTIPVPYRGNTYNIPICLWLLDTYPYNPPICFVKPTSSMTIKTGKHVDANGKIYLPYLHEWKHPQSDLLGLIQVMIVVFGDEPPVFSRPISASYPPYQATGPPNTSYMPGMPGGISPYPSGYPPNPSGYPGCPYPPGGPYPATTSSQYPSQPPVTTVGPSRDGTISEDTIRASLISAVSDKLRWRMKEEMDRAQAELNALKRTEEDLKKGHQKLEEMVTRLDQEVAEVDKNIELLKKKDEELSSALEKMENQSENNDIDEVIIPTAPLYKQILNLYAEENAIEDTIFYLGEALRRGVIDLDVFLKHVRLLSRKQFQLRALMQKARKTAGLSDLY
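Compounds were pin-transferred onto Tsg101 binding domain (10 uM final) in HEPES pH 7.5 buffer, then FITC-PTAP peptide was added at 50 nM final. After 20 min at RT, polarization reported peptide displacement across a qHTS concentration series.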
SW480 rerep – inducers of DNA re-replication in SW480 colon cancer cells | Potency, µM (doses to about 46.1 µM), for the others: top-dose re-replication activation, hits mostly activators | 340,000 compounds, 1.8% hits | AID 624297 | SW480 DNA re-replication, Hoechst DNA content imaging, 48 h; also: % of control where 0% means no effect; nearly all actives have a fitted effect of over 55% in size
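250 cells/well; 23 nL cpd via pin tool; 48 hr, 37 C, 5% CO2; Hoechst 40 min; imager read of total nuclear intensity, ex 405/em 500-530 nm.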
KB-V1 MDR tox – KB-V1 MDR subline cytotoxicity | Potency, µM (top dose mostly 46.1 µM), usual class: cytotoxic | KB-V1 MDR cells viability, CellTiter-Glo, 72 h | 400,000 compounds, 3.4% hits; also: % is scaled to controls: 0 for no effect and ±100 for the full control effect; nearly all actives have a fitted effect of over 60% in size
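Compound-treated KB-V1 multidrug-resistant cells, 72 h, 37 degrees C; viability by CellTiter-Glo. Fitted qHTS curves give the values.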
KB-3-1 tox – kills parental KB-3-1 adenocarcinoma cells. KB-3-1 viability, CellTiter-Glo ATP luminescence, 72 h. Potency, µM (doses to about 46.1 µM), hits mostly cytotoxic. 400,000 compounds, 1.4% hits. AID 1347075; also: % is scaled to controls: 0 for no effect and ±100 for the full control effect; nearly all actives have a fitted effect of over 60% in size
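Luminescent ATP read-out (CellTiter-Glo) measures survival of drug-naive KB-3-1 cells after 72 h compound exposure at 37 °C. Titration series was screened from lowest to highest concentration, with DMSO vehicle plates as background controls.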
RGS4 inhibitor – human RGS4 inhibition; Transcreener GDP fluorescence polarization, RGS4-accelerated GTP hydrolysis; Potency, µM (highest dose often 114 µM), inactives show at the highest dose activity change, negative = inhibition, usual class: inhibitors; 390,000 compounds, 0.039% hits; AID 504845; also: % is scaled to controls: 0 for no effect and ±100 for the full control effect; nearly all actives have a fitted effect of over 75% in size
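MLSMR compounds (23 nl, pin-transferred) preincubated 10 min at room temperature with a 500nM (2x) first reagent, then RGS4 at 900nM (2x) plus Transcreener GDP mix added; fluorescence polarization (620/688 nm) read before and after 90 min at 30 °C.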
MCF10A rerep – induces DNA re-replication in MCF 10a normal breast cells. 350,000 compounds, 2.9% hits. AID 624296. MCF 10A DNA re-replication, Hoechst nuclear intensity, 48 h. Potency, µM (top dose mostly 46.1 µM), inactives show top-dose activity, positive = re-replication, usual class: activators; also: % of control where 0% means no effect; nearly all actives have a fitted effect of over 50% in size
* = called active by the depositor; i = inactive; ? = inconclusive; . = no result shown; [ ] = another dose, or the depositor's remark. The list is not random: actives were taken first. Their share in the collection is about 6.6%. Unless noted, calls follow the shape of the dose curve; as a rule, active = well fitted curve in the direction sought with a large enough effect; inconclusive = small, poorly fitted or top-dose-only effect, or another doubt; inactive = no such curve, though single readings can be large; an effect the other way counts as inactive or inconclusive. Potency is read from the fitted curve at half-maximal effect.

SMILES	PTAP TSG101 blk	SW480 rerep	KB-V1 MDR tox	KB-3-1 tox	RGS4 inhibitor	MCF10A rerep
NC(=S)N/N=C/c1coc2c(ccc3ccccc32)c1=O	-3.4%	15.6%	5.17µM*	6.51µM*	-19.7%	-4.1%
Cc1ccc(CNC(=O)c2ccc3c(c2)NC(=O)C(CS(=O)(=O)Cc2ccc(F)cc2)N3)cc1 (stereo not given)	.	.	i	i	-18.9%	.
CCOC(=O)c1c(C)cc2c(CO)n[nH]c(=O)c2c1C	.	.	0.82µM*	i	.	.
Cc1cc2nc(CCN(C(=S)NCC(C)C)C3CCCC3)[nH]c2cc1C	-10.6%	-1.6%	16.4µM*	i	2.7%	3.4%
Cc1cc(N2CCN(S(=O)(=O)c3ccc(Cl)cc3)CC2)c2ccccc2n1	-0.6%	-8.2%	18.4µM*	?	19.3%	-6.4%
Cc1c(Cl)cccc1NC(=S)N(CCCN1CCOCC1)Cc1ccco1	-6.3%	?	i	i	-29.2%	8.4%
Cc1cc(/C=N/NC(=O)Cn2c3ccccc3c(=O)c3ccccc32)c(C)n1-c1ccc(Cl)cc1	-1.9%	15.9%	i	?	-18.6%	11.6µM*
O=C(CCSCc1ccccc1F)N1CCN(c2ccc(F)cc2)CC1	.	.	.	.	-2.4%	.
CCOc1ccccc1NC(=O)Cn1nnc(C(=O)NCc2ccc(F)cc2)c1N	.	.	i	i	-15.2%	.
COC(=O)[C@@]12C[C@@H](CC(=O)NCc3ccccc3)C(=O)N(Cc3ccccc3)C1=CCC(C)(C)C2	.	.	20.6µM*	?	.	.
Cc1ccnc(SCC(=O)N2CCCc3ccccc32)n1	-3.3%	-38.9%	i	i	-12.0%	0.0%
COCCCNC(=O)c1ccc(Cn2c(=O)c3ccccc3n(Cc3ccccc3C)c2=O)cc1	-12.8%	14.8%	?	?	17.5%	119.2%
O=C(Nc1ccc(Nc2ccccc2)cc1)c1ccc(Cl)c([N+](=O)[O-])c1	1.9%	-1.2%	i	i	-1.1%	25.2%
COc1ccc(C(=O)Nc2ccc(NC(=O)c3cccs3)cc2)cc1OC	.	.	i	i	-21.7%	.
CC(=O)c1c(C)n(CC(=O)NCc2ccc3c(c2)OCO3)c2ccccc12	-3.3%	?	2.91µM*	16.4µM*	7.0%	?
Cc1ccc(-n2c(=O)c3ccc(C(=O)NCc4ccccc4Cl)cc3n(CC(=O)Nc3cccc(F)c3)c2=O)cc1	.	.	?	i	-15.7%	.
Cn1c(=O)c2c(nc(SCCN3CCOCC3)n2Cc2cccc3ccccc23)n(C)c1=O	-4.7%	0.4%	4.11µM*	i	9.6%	-1.5%
COc1cc(OC)cc(C(=O)NC(C)c2ccc(Br)cc2)c1 (stereo not given)	-1.2%	2.4%	i	i	11.4%	-2.5%
CCN1C(=O)c2cccc3c(NC(=O)c4cccc(N5C(=O)CCC5=O)c4)ccc1c23	1.1%	-7.0%	i	i	-2.4%	7.0%
O=C(CSc1ccc(Cl)cc1)Nc1ccc(-c2nc3ccccc3[nH]2)cc1	1.1%	?	i	i	?	20.6µM*
CC(=O)Nc1ccc(CN2CCN(C3CCCC3)C(CCO)C2)cc1 (stereo not given)	-5.3%	4.1%	i	i	12.8%	2.59µM*
COc1ccc(NC(=O)c2sc(=O)n(Cc3ccccc3C#N)c2C)cc1OC	.	.	5.8µM*	?	.	.
CN(C)CCCNc1nccc(N2CCN(C)CC2)n1	.	.	i	i	.	.
CC(C)c1ccc(/C=C/c2ccc(=O)n(C)n2)cc1	-3.0%	-3.7%	?	i	?	?
O=C(Nc1sc2c(c1C(=O)NCc1ccco1)CCCC2)c1ccc2c(c1)OCO2	.	2.0%	14.6µM*	i	?	?

Screening results (PubChem)
